# PubChem BioAssay (EPA / NIEHS)
# Some compounds were tested as several samples or in several runs, with calls that do not always agree. Calls of active or inactive are those of the source. How the source made its calls: active means hit-call score of the fitted dose curve at least 0.9, where 1 is the maximum; inactive means score below 0.9.
# Read-out: CD40, CD40 (gene 958)
# Experiment: BSK_LPS_CD40: BioMAP Diversity Plus: LPS Assay for CD40 Biomarker Activity (AID 2283076)
# Conditions: primary human HUVEC with PBMC; actives raise or lower the signal
# Experimental: BSK_LPS is a cell-based, multiplexed-readout assay that uses umbilical vein endothelium and peripheral blood mononuclear cells, a human vascular primary cell co-culture, with measurements taken at 24 hours after chemical dosing in a 96-well plate.BSK_LPS_CD40 is an assay component measured in the BSK_LPS assay. It measures CD40 antibody related to regulation of gene expression using ELISA technology.Data from the assay component BSK_LPS_CD40 was analyzed into 1 assay endpoint. This assay endpoint, BSK_LPS_CD40, was analyzed with bidirectional fitting relative to DMSO as the negative control and baseline of activity. Using a type of binding reporter, gain or loss-of-signal activity can be used to understand changes in the signaling as they relate to the gene CD40. Furthermore, this assay endpoint can be referred to as a primary readout, because this assay has produced multiple assay endpoints where this one serves a signaling function. To generalize the intended target to other relatable targets, this assay endpoint is annotated to the cytokine intended target family, where the subfamily is inflammatory factor.
# The levels of cell surface (or secreted, indicated by the prefix "s") biomarker endpoints were measured by ELISA. Overt cytotoxicity to cells in confluent adherent cultures (all systems other than the BT system) was assessed by measuring total protein levels using sulforhodamine B (SRB) staining in parallel cultures at the time of biomarker measurements, indicated as SRB endpoints. For proliferation assays for adherent cell types, individual cell types are cultured at sub-confluence and relative cell numbers quantified by SRB staining at time points optimized for each system (48 h: 3C and CASM3C systems; 72 h: BT and HDF3CGF systems; 96 h: SAg system). SRB was performed by staining cells with 0.1% SRB after fixation with 10% TCA and reading wells at 560 nm.Viability and proliferation of PBMC (T cells) was quantified by Alamar Blue reduction for the SAg and BT systems. For PBMC viability (referred to as PBMC Cytotoxicity within the assay endpoint names), cells were plated (75,000/well in a 96-well plate) and then chemical samples added for 1 h before addition of activators, SEB and TSST-1 (20 ng/mL final concentration each). Cells were incubated for 90 h. Then, Alamar Blue (20 uL/well) (Invitrogen, Cat DAL1100) was added for 6 h, and the plates were read with a fluorescence microplate reader at 546/580 nm (excitation/emission). For PBMC proliferation, cells were plated and activated as above but incubated for only 16 h prior to addition of Alamar Blue. Plates were read after 6 h.
Compound,outcome,AC50
Nc1cc([N+](=O)[O-])ccc1Cl,inactive,
CC1COc2ccccc2N1C(=O)C(Cl)Cl (stereo not given),,10.9 µM (active)
NCCNCCN,inactive,
O=[N+]([O-])c1cc(C(F)(F)F)ccc1Cl,inactive,
CNC[C@H](O)c1cccc(O)c1,inactive,
Cc1ccc(Nc2ccc(O)c3c2C(=O)c2ccccc2C3=O)cc1,inactive,
CC(C)(COC(=O)c1ccccc1)COC(=O)c1ccccc1,,32 µM (active)
C=C(C)C(=O)O[C@H]1C[C@@H]2CC[C@@]1(C)C2(C)C,,27.8 µM (active)
CCCCCCCCC=O,inactive,
C=C[Si](OCC)(OCC)OCC,inactive,
O=P(c1ccccc1)(c1ccccc1)c1ccccc1,inactive,
O=C=NC1CCC(CC2CCC(N=C=O)CC2)CC1 (stereo not given),inactive,
c1ccc2sc(SN(C3CCCCC3)C3CCCCC3)nc2c1,inactive,
Cc1cc(C2(c3cc(C)c(O)cc3C)OS(=O)(=O)c3ccccc32)c(C)cc1O,inactive,
CCCCC(CC)COC(=O)/C=C\C(=O)OCC(CC)CCCC (stereo not given),inactive,
C=CCOC(=O)CCC1CCCCC1,inactive,
N#Cc1ccc(CC(=NNC(=O)Nc2ccc(OC(F)(F)F)cc2)c2cccc(C(F)(F)F)c2)cc1,inactive,
CC(=O)Nc1ccccc1O,inactive,
CC(=O)O[C@]1(C(C)=O)CC[C@H]2[C@@H]3C[C@H](C)C4=CC(=O)CC[C@]4(C)[C@H]3CC[C@@]21C,inactive,
CCCCC(CC)COCCC#N (stereo not given),inactive,

Compound,outcome,AC50
CCn1c2ccccc2c2cc(N)ccc21,,5.63 µM (active)
OC1OC[C@@H](O)[C@H](O)[C@H]1O (stereo not given in full),inactive,
COc1cc(C=O)ccc1OC(=O)C(C)C,inactive,
CC1CCC(C(C)CS)CC1S (stereo not given),,20 µM (active)
CCCCCCCCCC=O,inactive,
COC(=O)c1ccc(C)cc1,inactive,
BrC1CCC(Br)C(Br)CCC(Br)C(Br)CCC1Br (stereo not given),,4.57 µM (active)
c1ccc2c(c1)c1cccc3ccc4cccc2c4c31,inactive,
O=C(O)c1ccc([N+](=O)[O-])cc1,inactive,
CC[Si](OC(C)=O)(OC(C)=O)OC(C)=O,inactive,0.626 µM (active)
O=C(O)c1cn(-c2ccc(F)cc2)c2cc(N3CCNCC3)c(F)cc2c1=O,inactive,
CCCCCCCCCCCCCCCCCC(=O)OCC(CC)CCCC (stereo not given),inactive,
Nc1cc([N+](=O)[O-])ccc1O,inactive,
C#C[C@]1(O)CC[C@H]2[C@@H]3CCC4=Cc5oncc5C[C@]4(C)[C@H]3CC[C@@]21C,inactive,
CCC(=O)OCc1ccccc1,inactive,
O=C1CCCCCCCCCCCCCCO1,inactive,
CCCCC/C=C/C=C/C=O,,20 µM (active)
CC(C)Oc1ccccc1O,inactive,
O=C(O)C[C@H](O)C[C@H](O)/C=C/c1c(C2CC2)nc2ccccc2c1-c1ccc(F)cc1,inactive,
